# Legend:
# Assay in all cases: SPOT peptide array binding signal intensity (averaged, normalized) (arbitrary units (background-subtracted, floor 0; scale differs between SH3 domains)); higher = stronger binding of the SH3 domain to the peptide
# CaNbp2 = target: CaNbp2
# Experimental: (§1)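 GST-tagged SH3 domains from S. cerevisiae (Sc), A. gossypii (Ag), C. albicans (Ca) and S. pombe (Sp) were incubated at 10 ug/ml overnight at 4 C on cellulose SPOT membranes carrying 292 synthetic 15-mer peptides mined from the S. cerevisiae proteome (cysteines replaced by serines). Binding was detected with anti-GST antibody, HRP secondary and chemiluminescence, quantified with Genespotter, and reported as normalized spot intensities averaged over biological replicates.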
# CaRvs167 = target: CaRvs167
# Experimental: as §1
# CaRvs167-3 = target: CaRvs167-3
# Experimental: as §1
# CaSho1 = target: CaSho1
# Experimental: as §1
# CaSla1-D1-D2 = target: CaSla1-D1-D2
# Experimental: as §1
# CaSla1-D3 = target: CaSla1-D3
# Experimental: as §1
# ScAbp1 = target: ScAbp1
# Experimental: as §1
# ScBbc1 = target: ScBbc1
# Experimental: as §1
# ScBem1-D1 = target: ScBem1-D1
# Experimental: as §1
# ScBzz1-D1 = target: ScBzz1-D1
# Experimental: as §1
# ScBzz1-D2 = target: ScBzz1-D2
# Experimental: as §1
# ScCyk3 = target: ScCyk3
# Experimental: as §1
# ScFus1 = target: ScFus1
# Experimental: as §1
# ScHof1 = target: ScHof1
# Experimental: as §1
# ScHse1 = target: ScHse1
# Experimental: as §1
# ScLsb1 = target: ScLsb1
# Experimental: as §1
# ScLsb2 = target: ScLsb2
# Experimental: as §1
# ScLsb3 = target: ScLsb3
# Experimental: as §1
# ScLsb4 = target: ScLsb4
# Experimental: as §1
# ScMyo3 = target: ScMyo3
# Experimental: as §1
# ScMyo5 = target: ScMyo5
# Experimental: as §1
# ScNbp2 = target: ScNbp2
# Experimental: as §1
# ScPex13 = target: ScPex13
# Experimental: as §1
# ScRvs167 = target: ScRvs167
# Experimental: as §1
# ScSho1 = target: ScSho1
# Experimental: as §1
# ScSla1-D1-D2 = target: ScSla1-D1-D2
# Experimental: as §1
# ScSla1-D3 = target: ScSla1-D3
# Experimental: as §1
# SpAbp1-D1 = target: SpAbp1-D1
# Experimental: as §1
# SpBbc1 = target: SpBbc1
# Experimental: as §1
# SpBzz1-D1 = target: SpBzz1-D1
# Experimental: as §1
# SpBzz1-D2 = target: SpBzz1-D2
# Experimental: as §1
# SpCyk3 = target: SpCyk3
# Experimental: as §1
# SpHof1 = target: SpHof1
# Experimental: as §1
# SpHof1-2 = target: SpHof1-2
# Experimental: as §1
# SpHof1-3 = target: SpHof1-3
# Experimental: as §1
# SpHse1 = target: SpHse1
# Experimental: as §1
# SpLsb1 = target: SpLsb1
# Experimental: as §1
# SpLsb4 = target: SpLsb4
# Experimental: as §1
# SpMyo1 = target: SpMyo1
# Experimental: as §1
# SpNbp2 = target: SpNbp2
# Experimental: as §1
# SpPex13 = target: SpPex13
# Experimental: as §1
# SpRvs167 = target: SpRvs167
# Experimental: as §1
# SpSla1-D1-D2 = target: SpSla1-D1-D2
# Experimental: as §1
# SpSla1-D3 = target: SpSla1-D3
# Experimental: as §1
# AgAbp1 = target: AgAbp1
# Experimental: as §1
# AgBbc1 = target: AgBbc1
# Experimental: as §1
# AgBem1-D1 = target: AgBem1-D1
# Experimental: as §1
# AgBzz1-D1 = target: AgBzz1-D1
# Experimental: as §1
# AgBzz1-D2 = target: AgBzz1-D2
# Experimental: as §1
# AgCyk3 = target: AgCyk3
# Experimental: as §1
# AgFus1 = target: AgFus1
# Experimental: as §1
# AgHof1 = target: AgHof1
# Experimental: as §1
# AgHse1 = target: AgHse1
# Experimental: as §1
# AgLsb1 = target: AgLsb1
# Experimental: as §1
# AgLsb4 = target: AgLsb4
# Experimental: as §1
# AgMyo5 = target: AgMyo5
# Experimental: as §1
# AgNbp2 = target: AgNbp2
# Experimental: as §1
# AgRvs167 = target: AgRvs167
# Experimental: as §1
# AgSho1 = target: AgSho1
# Experimental: as §1
# AgSla1-D1-D2 = target: AgSla1-D1-D2
# Experimental: as §1
# AgSla1-D3 = target: AgSla1-D3
# Experimental: as §1
# CaAbp1-D1 = target: CaAbp1-D1
# Experimental: as §1
# CaAbp1-D2 = target: CaAbp1-D2
# Experimental: as §1
# CaBbc1 = target: CaBbc1
# Experimental: as §1
# CaBem1-D1 = target: CaBem1-D1
# Experimental: as §1
# CaBzz1-D1 = target: CaBzz1-D1
# Experimental: as §1
# CaBzz1-D2 = target: CaBzz1-D2
# Experimental: as §1
# CaCyk3 = target: CaCyk3
# Experimental: as §1
# CaFus1 = target: CaFus1
# Experimental: as §1
# CaHof1 = target: CaHof1
# Experimental: as §1
# CaHse1 = target: CaHse1
# Experimental: as §1
# CaLsb1 = target: CaLsb1
# Experimental: as §1
# CaLsb4 = target: CaLsb4
# Experimental: as §1
# CaMyo5 = target: CaMyo5
# Experimental: as §1
binder,measurement,setting,value
NRPAIRIPSLKKPAL,SPOT peptide array binding signal intensity,CaNbp2,270
same,SPOT peptide array binding signal intensity,CaRvs167,33.3
same,SPOT peptide array binding signal intensity,CaRvs167-3,23
same,SPOT peptide array binding signal intensity,CaSho1,218
same,SPOT peptide array binding signal intensity,CaSla1-D1-D2,4.5
same,SPOT peptide array binding signal intensity,CaSla1-D3,0.75
same,SPOT peptide array binding signal intensity,ScAbp1,53.5
same,SPOT peptide array binding signal intensity,ScBbc1,9.25
same,SPOT peptide array binding signal intensity,ScBem1-D1,19
same,SPOT peptide array binding signal intensity,ScBzz1-D1,31.5
same,SPOT peptide array binding signal intensity,ScBzz1-D2,12.5
same,SPOT peptide array binding signal intensity,ScCyk3,20
same,SPOT peptide array binding signal intensity,ScFus1,243
same,SPOT peptide array binding signal intensity,ScHof1,≤ 0
same,SPOT peptide array binding signal intensity,ScHse1,2200
same,SPOT peptide array binding signal intensity,ScLsb1,118
same,SPOT peptide array binding signal intensity,ScLsb2,12.5
same,SPOT peptide array binding signal intensity,ScLsb3,40
same,SPOT peptide array binding signal intensity,ScLsb4,10
same,SPOT peptide array binding signal intensity,ScMyo3,1
same,SPOT peptide array binding signal intensity,ScMyo5,≤ 0
same,SPOT peptide array binding signal intensity,ScNbp2,169
same,SPOT peptide array binding signal intensity,ScPex13,23.8
same,SPOT peptide array binding signal intensity,ScRvs167,39.8
same,SPOT peptide array binding signal intensity,ScSho1,412
same,SPOT peptide array binding signal intensity,ScSla1-D1-D2,167
same,SPOT peptide array binding signal intensity,ScSla1-D3,4
same,SPOT peptide array binding signal intensity,SpAbp1-D1,135
same,SPOT peptide array binding signal intensity,SpBbc1,3.75
same,SPOT peptide array binding signal intensity,SpBzz1-D1,92
same,SPOT peptide array binding signal intensity,SpBzz1-D2,≤ 0
same,SPOT peptide array binding signal intensity,SpCyk3,5
same,SPOT peptide array binding signal intensity,SpHof1,66.5
same,SPOT peptide array binding signal intensity,SpHof1-2,1.5
same,SPOT peptide array binding signal intensity,SpHof1-3,850
same,SPOT peptide array binding signal intensity,SpHse1,664
same,SPOT peptide array binding signal intensity,SpLsb1,43.5
same,SPOT peptide array binding signal intensity,SpLsb4,27.5
same,SPOT peptide array binding signal intensity,SpMyo1,≤ 0
same,SPOT peptide array binding signal intensity,SpNbp2,104
same,SPOT peptide array binding signal intensity,SpPex13,3
same,SPOT peptide array binding signal intensity,SpRvs167,13.3
same,SPOT peptide array binding signal intensity,SpSla1-D1-D2,≤ 0
same,SPOT peptide array binding signal intensity,SpSla1-D3,≤ 0
LLIRWLILMPLVGSR,SPOT peptide array binding signal intensity,AgAbp1,19.5
same,SPOT peptide array binding signal intensity,AgBbc1,29.5
same,SPOT peptide array binding signal intensity,AgBem1-D1,284
same,SPOT peptide array binding signal intensity,AgBzz1-D1,39
same,SPOT peptide array binding signal intensity,AgBzz1-D2,62
same,SPOT peptide array binding signal intensity,AgCyk3,24.5
same,SPOT peptide array binding signal intensity,AgFus1,3190
same,SPOT peptide array binding signal intensity,AgHof1,53
same,SPOT peptide array binding signal intensity,AgHse1,2550
same,SPOT peptide array binding signal intensity,AgLsb1,2.5
same,SPOT peptide array binding signal intensity,AgLsb4,1800
same,SPOT peptide array binding signal intensity,AgMyo5,4.5
same,SPOT peptide array binding signal intensity,AgNbp2,722
same,SPOT peptide array binding signal intensity,AgRvs167,26.5
same,SPOT peptide array binding signal intensity,AgSho1,1270
same,SPOT peptide array binding signal intensity,AgSla1-D1-D2,41
same,SPOT peptide array binding signal intensity,AgSla1-D3,5
same,SPOT peptide array binding signal intensity,CaAbp1-D1,334
same,SPOT peptide array binding signal intensity,CaAbp1-D2,321
same,SPOT peptide array binding signal intensity,CaBbc1,68
same,SPOT peptide array binding signal intensity,CaBem1-D1,125
same,SPOT peptide array binding signal intensity,CaBzz1-D1,222
same,SPOT peptide array binding signal intensity,CaBzz1-D2,109
same,SPOT peptide array binding signal intensity,CaCyk3,48
same,SPOT peptide array binding signal intensity,CaFus1,5090
same,SPOT peptide array binding signal intensity,CaHof1,1.25
same,SPOT peptide array binding signal intensity,CaHse1,875
same,SPOT peptide array binding signal intensity,CaLsb1,26.5
same,SPOT peptide array binding signal intensity,CaLsb4,191
same,SPOT peptide array binding signal intensity,CaMyo5,40
same,SPOT peptide array binding signal intensity,CaNbp2,1390
same,SPOT peptide array binding signal intensity,CaRvs167,524
same,SPOT peptide array binding signal intensity,CaRvs167-3,780
same,SPOT peptide array binding signal intensity,CaSho1,3580
same,SPOT peptide array binding signal intensity,CaSla1-D1-D2,30
same,SPOT peptide array binding signal intensity,CaSla1-D3,397
same,SPOT peptide array binding signal intensity,ScAbp1,35
same,SPOT peptide array binding signal intensity,ScBbc1,1.5
same,SPOT peptide array binding signal intensity,ScBem1-D1,60
same,SPOT peptide array binding signal intensity,ScBzz1-D1,37
same,SPOT peptide array binding signal intensity,ScBzz1-D2,240
same,SPOT peptide array binding signal intensity,ScCyk3,122
same,SPOT peptide array binding signal intensity,ScFus1,3690
same,SPOT peptide array binding signal intensity,ScHof1,0.25
same,SPOT peptide array binding signal intensity,ScHse1,2940
same,SPOT peptide array binding signal intensity,ScLsb1,11
same,SPOT peptide array binding signal intensity,ScLsb2,33
same,SPOT peptide array binding signal intensity,ScLsb3,850
same,SPOT peptide array binding signal intensity,ScLsb4,150
same,SPOT peptide array binding signal intensity,ScMyo3,5
same,SPOT peptide array binding signal intensity,ScMyo5,7
same,SPOT peptide array binding signal intensity,ScNbp2,566
same,SPOT peptide array binding signal intensity,ScPex13,65.2
same,SPOT peptide array binding signal intensity,ScRvs167,19.3
same,SPOT peptide array binding signal intensity,ScSho1,2890
same,SPOT peptide array binding signal intensity,ScSla1-D1-D2,23
same,SPOT peptide array binding signal intensity,ScSla1-D3,132
same,SPOT peptide array binding signal intensity,SpAbp1-D1,248
same,SPOT peptide array binding signal intensity,SpBbc1,22.8
same,SPOT peptide array binding signal intensity,SpBzz1-D1,300

# From the supplement of paper PMC4466140
